Compounds with a hit are over-represented: about 15% of the library has one in this group of screens.
HCMV inh – blocks human cytomegalovirus replication; AID 1259415; HFF cells, HCMV-luciferase reporter, 72 h; hits give low values; actives 4.5% (n = 410,000); activity change, negative = inhibition, % at 57.5 µM; in the data active = activity change below about -60%; inconclusive = no clear call, values can overlap the other calls; inactive = above about -39%; note: % is set by controls: 0 for no effect and ±100 for the full control effect
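Compounds were evaluated in HFFs infected with an HCMV luciferase reporter virus (MOI 1 PFU/cell). Luciferase in lysates collected 72 h post infection served as the replication measure.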
HCV inh – blocks hepatitis C virus; actives 3.4% (n = 340,000); Potency, µM (highest dose often 41.8 µM), for inactives: at the highest dose activity change, negative = inhibition, most hits filed as inhibitors; Huh7.5.1 HCVcc-Cre infection, luciferase reporter, 44 h; note: potency is the fitted concentration of half-maximal effect; % is set by controls: 0 for no effect and ±100 for the full control effect
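Cells seeded at 1,000/well and cultured 4 h, then compounds added followed by HCVcc-Cre virus (~0.5 moi). After 44 h further culture, luciferase substrate was added, plates held 15 min at room temperature, and luminescence read for 15 sec.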
SARS PLpro yeast – blocks SARS-CoV papain-like protease in a yeast assay. S. cerevisiae expressing SARS-CoV PLpro, growth rescue. Potency, µM (highest dose often 32.9 µM), without a hit: at the highest dose activity, positive = growth rescue, hits mostly activators. actives 0.19% (n = 330,000). AID 485353; calls by dose curve; note: potency is the fitted concentration of half-maximal effect; 0% is about no effect; nearly all actives have a fitted effect of over 55% in size
Pf growth 96h – P. falciparum growth inhibition at 96 hours | P. falciparum luciferase reporter growth, 96 h | Potency, µM (highest dose often 28.7 µM), for inactives: at the highest dose activity change, negative = inhibition, hits mostly inhibitors | actives 6.9% (n = 320,000) | AID 504834; note: potency is the fitted concentration of half-maximal effect; % is set by controls: 0 for no effect and ±100 for the full control effect
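Infected RBCs, 2% Hct / 0.05% parasitemia final; luciferase-reporter P. falciparum; cpd 96 h, 37 C, 5% CO2; luciferase detection reagent; luminescence.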
Pf growth 48h – inhibits P. falciparum growth in the first generation, 48 h | actives 5.9% (n = 310,000) | Potency, µM (highest dose often 28.7 µM), for the others: at the top dose activity change, negative = inhibition, hits mostly inhibitors | P. falciparum luciferase growth in erythrocytes, 48 h | AID 504832; note: potency is the fitted concentration of half-maximal effect; % is set by controls: 0 for no effect and ±100 for the full control effect
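Cell-based growth assay: transgenic P. falciparum expressing firefly luciferase, cultured in red cells within RPMI 1640 containing 0.5% w/v Albumax, 24 mM bicarbonate and gentamycin. A drop in luciferase activity indicates inhibition.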
Sm TGR inh – blocks Schistosoma mansoni thioredoxin glutathione reductase. purified TGR, DTNB reduction, TNB absorbance 405 nm. AID 485364. Potency, µM (titrated, usually from 114 µM), for the others: top-dose activity change, negative = inhibition, most hits filed as inhibitors. actives 3% (n = 360,000). Q962Y6; note: potency is the fitted concentration of half-maximal effect; % is set by controls: 0 for no effect and ±100 for the full control effect; nearly all actives have a fitted effect of over 60% in size
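Kinetic colorimetric format: TGR-catalysed, NADPH-driven DTNB reduction monitored via TNB absorbance. Enzyme dispensed at 20 nM; compound exposure 15 min at room temperature before reaction start.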
* hit, by the source's call; ? = inconclusive; nt = no result shown; [ ] = another dose, or the depositor's remark. Unless noted, calls come from the whole dose curve; as a rule, active = well fitted curve in the direction sought with a large enough effect; inconclusive = small, poorly fitted or top-dose-only effect, or another doubt; inactive = no such curve, though single readings can be large; an effect the other way counts as inactive or inconclusive.

SMILES | HCMV inh | HCV inh | SARS PLpro yeast | Pf growth 96h | Pf growth 48h | Sm TGR inh
O=[N+]([O-])c1ccc(-c2cnc(NO)nc2)cc1 | -35 | -1% | -20% | ? | 12µM* | -6%
COc1cccc(OC)c1C(=O)NC(=O)Nc1c(F)c(F)c(F)c(F)c1F | -25 | -9% | 1% | 2.1µM* | 7.4µM* | 6%
CCn1cc2nc(SCc3ccccc3F)n(Cc3ccc(C)cc3)c(=O)c2n1 | -4 | nt | nt | nt | nt | 0%
CCOC(=O)C1CCCN(c2nc3ccccc3nc2C(C#N)C(=O)OCCOC)C1 (configuration not stated) | 23 | -2% | 0% | 8.3µM* | 6.6µM* | -17%
COc1ccc(/C=C2\SC(=S)N(CCC(=O)N3CCCCC3CCO)C2=O)cc1 (configuration not stated) | -84* | -16% | -2% | ? | ? | -9%
O=C(NCc1ccccc1)N(Cc1cc2cc3c(cc2[nH]c1=O)OCCO3)CC1CCCO1 (configuration not stated) | 12 | 10% | 0% | 8.3µM* | nt | -25%[11.4 µM]
C(=N\Nc1nc(-c2ccccc2)cs1)/c1ccncc1 | 16 | -30% | -3% | ? | -23% | -15%
CC(C)c1ccccc1NC(=S)N1CCN(S(=O)(=O)c2cccs2)CC1 | -2 | -8% | 0% | 5.2µM* | ? | -3%
CC(=O)c1cccc(NC(=S)NC(=O)c2ccccc2)c1 | 18 | -15% | 7% | 18% | 252% | 28µM*
COCCOc1ccc(C(F)(F)F)cc1Nc1nc2ccccc2o1 | 21 | 14µM* | -3% | 51% | 16% | 10%
Cc1cc(C)cc(N=Cc2[nH]c3ccc(Br)c(Cl)c3c2O)c1 | 146 | 3% | ? | ? | 1.5µM* | ?
COc1ccc(C)cc1Nc1cc(C)nc(C)n1 | 5 | nt | nt | nt | nt | -2%
Fc1ccc2c(c1)/C(=N/Nc1ccccn1)CCS2 | 0 | ? | 0% | -20% | ? | -5%
O=C(CC1N=C2c3ccccc3N=C(SCC(=O)Nc3ccc(F)cc3)N2C1=O)NCc1cccs1 (configuration not stated) | 16 | nt | nt | nt | nt | 11%
CSC1=NCCN1C(=O)c1c(F)cccc1Cl | -100* | 13% | 1% | ? | nt | 2%
O=C1CCCN1c1ccc(S(=O)(=O)NCCOc2ccccc2)cc1 | -29 | -23% | 18% | ? | -27% | -16%
C=CCOC(=O)C1=C(C)NC(SCC(=O)Nc2nccs2)=C(C#N)C1c1ccc(Cl)cc1 (configuration not stated) | -32 | ? | -4% | 2.1µM* | 2.1µM* | -31%
O=C(Nc1ccncc1)Nc1cccc(C(F)(F)F)c1 | -80* | -25% | ? | ? | ? | -3%
Cc1oc2ccc(O)c(CN3CCCCCC3)c2c1C(=O)Nc1cccc(Cl)c1C | -100* | nt | nt | nt | nt | 4%
CN(C)CC/C=C1\c2ccc(F)cc2Sc2cc(F)c(Cl)cc21 | -108* | 13µM* | nt | nt | nt | nt
CC(=O)Nc1sc2c(c1C#N)CCC(C)C2 (configuration not stated) | 22 | -14% | -2% | 8% | 3% | nt
CC[C@H](C)[C@H]1CNC(=S)N1CC1CCN(CC)CC1 | 12 | nt | nt | nt | nt | nt
Cc1ccc(CNC(=O)C(=O)NCC(c2ccco2)S(=O)(=O)c2ccc(C)cc2)cc1 (configuration not stated) | 34 | nt | nt | nt | nt | -23%
O=C(Nc1ccnn1C1CCN(C2CCC2)CC1)c1ccccc1 | 12 | nt | 1% | 12µM* | -3% | -18%
CCN(C(=O)COC(=O)CCC(=O)c1cccs1)c1c(N)n(Cc2ccccc2)c(=O)[nH]c1=O | -18 | 10%[8.37 µM] | -1% | 20% | 1% | 0%
SMILES | HCMV inh | HCV inh | SARS PLpro yeast | Pf growth 96h | Pf growth 48h | Sm TGR inh
CCC(C)(C)n1nnnc1C(c1ccccc1)N1CCc2ccccc2C1 (configuration not stated) | 7 | 5% | -1% | nt | -25% | ?
COc1ccc(NC(=O)Cn2c(=O)n(-c3ccc(CC(=O)NCC4CCCO4)cc3)c(=O)c3ccccc32)c(OC)c1 (configuration not stated) | 4 | nt | nt | nt | nt | -2%
O=C(NCC1CCOCC1)c1ccc(-c2ccc(F)c(F)c2)c2ccoc12 | -10 | nt | nt | nt | nt | nt
NC(=O)c1ccc(NC(=O)c2cc(S(=O)(=O)N3CCCCC3)ccc2N2CCOCC2)cc1 | 0 | 1% | -9% | ? | ? | 3%
O=C(Nc1ccn(CCCNCCCN2CCCC2=O)c(=O)n1)OCc1ccccc1 | -34 | 4%[8.37 µM] | nt | nt | nt | nt
CCOc1ccc(Nc2oc(-c3ccc(COc4ccc(OC)cc4)o3)nc2C#N)cc1 | -81* | nt | nt | nt | nt | 2%
CCCN1CCC(=O)N([C@H](CSc2ccc(OC)cc2)CC(C)C)CC1 | 36 | 19% | 0% | ? | ? | ?
COc1cc2ccc(C(C)=NNC(N)=S)cc2cc1OC | 61 | nt | nt | nt | nt | nt
COCc1c(C(=O)NCc2ccccc2CN2CCCC2)oc2ccccc12 | -17 | -24% | 10% | 9.3µM* | ? | 4%
CCC(=O)N1CCCc2cc(S(=O)(=O)N3CCC(C(=O)NC4CCC(C)CC4)CC3)ccc21 (configuration not stated) | 3 | nt | nt | nt | nt | -4%
COc1ccccc1N1CCN(Cc2cc(Br)c(O)c3ncccc23)CC1 | -95* | 4µM* | ? | ? | nt | 3.2µM*
CC1(C)Cc2c(C#N)c(NCCc3ccccc3)nc(-c3ccco3)c2CO1 | -3 | ? | -1% | -1%[5.75 µM] | 0% | ?
Cc1cc(NCCCN(C)C)n2c(nc3ccccc32)c1C#N | -26 | ? | 0% | 12% | 6%[0.00184 µM] | 1%
O=C(Cn1c(=O)oc2cc(S(=O)(=O)N3CCCC3)ccc21)NC1CCCCC1 | -6 | 1% | -1% | ? | 38% | 1%
Cc1cc(C)c(C(=O)Nc2ccc(Br)c(C(F)(F)F)c2)c(C)c1 | ? | ? | -91% | 9.3µM* | 13µM* | 4%
COc1ccc(N(CC(=O)N/N=C/c2ccco2)S(=O)(=O)c2ccccc2)cc1 | -22 | 3% | -6% | 1% | -2% | 28µM*
Cc1ccc(-n2c(SCC(=O)NCC3CCCO3)nc3c(c2=O)SCC3)cc1 (configuration not stated) | -16 | 7% | 1% | 0% | 2% | 1%
CSCC[C@H](NC(=O)C(C)(C)Oc1ccc(Cl)cc1)c1nc2ccccc2[nH]1 | 0 | -7% | 4% | 10µM* | ? | 6%
